Measurements as given in PubChem BioAssay (NCI).
Where “and” joins values, the source holds several entries; their conditions need not be identical. Identical values can stand only once. Compounds without any hit were thinned out: in the full panel of roughly 83,000, 20% have a hit.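 How to read the values: 0–100, growth inhibition (40 = 60% inhibited); 0, no net growth; -100 to 0, cell death (-40 = 40% of starting cells died; -100 = all dead).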

What was measured:
Experiment in all cases: NCI-60 one-dose screen, 48 h (100 = growth as untreated, 0 = no growth, -100 = all killed)
Settings in all cases: 10 µM unless noted; active = growth percent below 10; inactive = the rest
T-47D breast = tested on: T-47D breast
BT-549 breast = tested on: BT-549 breast
MDA-MB-435 melanoma = tested on: MDA-MB-435 melanoma
SW-620 colon = tested on: SW-620 colon
MCF7 breast = tested on: MCF7 breast
HCT-116 colon = tested on: HCT-116 colon
HCC-2998 colon = tested on: HCC-2998 colon
KM12 colon = tested on: KM12 colon

Measured: growth

CCCCOC1NC(=O)NC(=O)C1(F)C(=O)OCC (stereo unspecified)
inactive: T-47D breast 80.5% and 74.7% | BT-549 breast 57.3% and 59.5% | MDA-MB-435 melanoma 56.9% and 53.4% | SW-620 colon 94.6% and 76.7% | MCF7 breast 46.6% and 27.8% | HCT-116 colon 64.5% and 43.6% | HCC-2998 colon 45.5% and 26.1% | KM12 colon 60.2% and 49.4%

CC1=CC(=O)c2cccc(NC3=NCCO3)c21
inactive: T-47D breast 90.3% | BT-549 breast 101% | MDA-MB-435 melanoma 98.4% | SW-620 colon 95.2% | MCF7 breast 98.6% | HCT-116 colon 97.9% | HCC-2998 colon 104% | KM12 colon 97.7%

Nc1c(Cl)cc2c(c1Br)C(=O)c1ccccc1C2=O
inactive: T-47D breast 76% | BT-549 breast 114% | MDA-MB-435 melanoma 105% | SW-620 colon 99.6% | MCF7 breast 99.8% | HCT-116 colon 96.7% | HCC-2998 colon 101% | KM12 colon 106%

CCOC(=O)NC(N)=O
inactive: T-47D breast 104% and 107% | BT-549 breast 96% and 110% | MDA-MB-435 melanoma 101% and 99% | SW-620 colon 107% and 111% | MCF7 breast 103% and 107% | HCT-116 colon 99.3% and 99.5% | HCC-2998 colon 103% | KM12 colon 112%

CCOC(=O)c1csc(N)n1
inactive: T-47D breast 104% and 98.5% | BT-549 breast 102% and 105% | MDA-MB-435 melanoma 99% and 102% | SW-620 colon 104% and 103% | MCF7 breast 91.8% and 90.8% | HCT-116 colon 107% and 99.4% | HCC-2998 colon 115% and 101% | KM12 colon 110% and 108%

Cc1ccc(C(=O)c2ccc(C)cc2)cc1
inactive: T-47D breast 90.7% and 94.9% | BT-549 breast 92% | MDA-MB-435 melanoma 103% and 105% | SW-620 colon 104% and 101% | MCF7 breast 99.9% and 95.3% | HCT-116 colon 92.5% and 98% | HCC-2998 colon 87.5% and 99.8% | KM12 colon 102% and 108%

O=C(/C=C/C=C/c1ccc2c(c1)OCO2)N1CCCCC1
inactive: T-47D breast 90.8% and 103% | BT-549 breast 108% | MDA-MB-435 melanoma 98.9% and 104% | SW-620 colon 106% and 101% | MCF7 breast 101% and 82.8% | HCT-116 colon 103% and 98.1% | HCC-2998 colon 102% and 130% | KM12 colon 98.2% and 95%

COC1C(OC(N)=O)C(O)C(Oc2ccc3c(O)c(NC(=O)c4ccc(O)c(CC=C(C)C)c4)c(=O)oc3c2C)OC1(C)C (stereo unspecified)
inactive: T-47D breast 106% and 94.8% | BT-549 breast 112% and 97.8% | MDA-MB-435 melanoma 98.6% and 98.8% | SW-620 colon 104% and 92.7% | MCF7 breast 96.8% and 93.4% | HCT-116 colon 96.8% and 101% | HCC-2998 colon 107% and 96.6% | KM12 colon 110% and 101%

Cn1c(N)c(N=O)c(=O)n(C)c1=O
inactive: T-47D breast 105% and 99.8% | BT-549 breast 111% and 96.8% | MDA-MB-435 melanoma 109% and 102% | SW-620 colon 106% and 101% | MCF7 breast 98.1% and 99.5% | HCT-116 colon 102% and 90.8% | HCC-2998 colon 106% | KM12 colon 106% and 94.8%

Cc1nc2c(=O)[nH]c(=S)[nH]c2[nH]c1=O
inactive: T-47D breast 112% and 102% | BT-549 breast 118% and 105% | MDA-MB-435 melanoma 107% and 102% | SW-620 colon 105% and 101% | MCF7 breast 101% and 99.9% | HCT-116 colon 108% and 105% | HCC-2998 colon 102% and 106% | KM12 colon 109%

CCN(CC)CCO/N=C1\CC(c2ccc(OC)c(OC)c2)Oc2ccccc21 (stereo unspecified)
inactive: T-47D breast 89.4% | BT-549 breast 94% | MDA-MB-435 melanoma 100% | SW-620 colon 90.3% | MCF7 breast 89.4% | HCT-116 colon 84.1% | HCC-2998 colon 109% | KM12 colon 103%

CN1C2C=CC(=O)C1C1C(=O)N(c3ccccc3)C(=O)C12 (stereo unspecified)
inactive: T-47D breast 68.5% | BT-549 breast 52.9% | MDA-MB-435 melanoma 80.5% | SW-620 colon 37.3% | MCF7 breast 44.5% | HCT-116 colon 35.9% | HCC-2998 colon 113% | KM12 colon 56.3%
